# Experimental data as given in PubChem BioAssay (NCI).
# Where “and” joins values, the source holds several entries; their conditions need not be identical. Equal entries are not always repeated. Compounds without any hit were thinned out: in the full panel of roughly 83,000, 20% have a hit.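 Values shown are percent growth following 48 h exposure of cells in 96-well plates to a single concentration of compound; below 10 was considered active.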 Calls of active or inactive are those of the source.
# Test system: KM12 colon
# Assay: NCI-60 one-dose screen, 48 h (100 = growth as untreated, 0 = no growth, -100 = all killed)
# Details: 10 µM unless noted
row,Structure (SMILES),growth
1,CN1CNC(=O)NC1,117% (inactive) and 105% (inactive)
2,CC1CCC2(OC1)OC1CC3C4CC=C5CC(O)CCC5(C)C4CCC3(C)C1C2C (centres undefined),104% (inactive)
3,COc1cc(C(O)C2C(=O)OCC2C2(c3ccc4c(c3)OCO4)SCCCS2)cc(OC)c1OC (centres undefined),96.2% (inactive)
4,Nc1nc(N)c2[nH]cnc2n1,107% (inactive)
5,Cn1cnc([N+](=O)[O-])c1Sc1ncn[nH]1,107% (inactive)
6,O=c1[nH]cnc2c1ncn2C1OC(CO)C(O)C1O (centres undefined),111% (inactive) and 109% (inactive)
7,CC(=O)OCC1OC(OC(C)=O)C(OC(C)=O)C(OC(C)=O)C1OC(C)=O (centres undefined),109% (inactive) and 100% (inactive)
8,O=C1c2c(O)ccc(O)c2C(=O)c2c(NCCNCCO)ccc(NCCNCCO)c21,-11.4% (active) and -25.6% (active)
9,c1ccc(-c2nc3ccccc3s2)cc1,95.4% (inactive)
10,CCCCCCCCCCCCCCCCC(C(=O)O)C(O)(CC(=O)O)C(=O)O (centres undefined),105% (inactive) and -34.4% (active)
11,Nc1cc(N)c(N)cc1N,80.1% (inactive)
12,O=[N+]([O-])c1cccc(SSc2cccc([N+](=O)[O-])c2)c1,107% (inactive)
13,OCCN1CCCCCCC1,110% (inactive)
14,CC1CCC(C(C)C)C(NNC(N)=O)C1 (centres undefined),94% (inactive)
15,Fc1ccc([I+]c2ccc(F)cc2)cc1,54.5% (inactive)
16,CC1=C/C(O)CC(=O)Cc2nc(co2)C(=O)N2CCC=C2C(=O)OC(C(C)C)C(C)/C=C\C(=O)NC/C=C\1 (centres undefined),95.1% (inactive)
17,COc1ccc2cc1Oc1ccc(cc1)C[C@H]1c3cc(c(OC)cc3CCN1C)Oc1c(OC)c(OC)cc3c1[C@H](C2)N(C)CC3,15.6% (inactive)
18,O=C1OC(c2ccccc2)=N/C1=C\c1ccccc1,108% (inactive)
19,COc1ccc(Nc2ccc3ccccc3c2)cc1,46.7% (inactive)
